Laboratory results as given in PubChem BioAssay AID1159580 (chemical genetic matrix, 2015).
“And” between values parts separate entries of the source, which are not always exact repeats. Identical values can stand only once. Among all 5,500 compounds or so, about 2,000 (36%) were called active. Roughly 18% stayed inconclusive and do not appear here. Rule as the data show it: active = normalized growth mostly below about 0.91 (no sharp cut-off); inconclusive = no clear call, values can overlap the other calls; inactive = mostly above about 0.92. The list shows a part of the results.

Experiment: chemical genetic growth profiling, strain panel (AID 1159580);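 also: tested at 20 µM; growth read once vehicle control cultures reached saturation at 30 °C; 1 = growth at the plate median or of vehicle wells; lower values mean less growth of the strain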
Details: S. cerevisiae deletion strains, growth OD

Measured: normalized growth

C[CH2][Hg][S]c1ccccc1C(=O)O
active: locus YAL013W, strain DEP1, stronger effect = lower value 0.0571 | locus YAL021C, strain ccr4, stronger effect = lower value 0.0644 | locus YAL026C, strain drs2, stronger effect = lower value 0.0601 | locus YAL030W, strain snc1, stronger effect = lower value 0.0549 | locus YBL061C, strain skt5, stronger effect = lower value 0.0584 | locus YBR009C, strain hhf1, stronger effect = lower value 0.0625 | locus YBR021W, strain FUR4, stronger effect = lower value 0.0826 | locus YBR023C, strain chs3, stronger effect = lower value 0.0607 | locus YBR171W, strain sec66, stronger effect = lower value 0.0719 | locus YBR229C, strain ROT2, stronger effect = lower value 0.0466 | locus YBR231C, strain swc5, stronger effect = lower value 0.0602 | locus YBR279W, strain paf1, stronger effect = lower value 0.0565 | locus YCL011C, strain gbp2, stronger effect = lower value 0.0545 | locus YCL016C, strain dcc1, stronger effect = lower value 0.0628 | locus YCL029C, strain bik1, stronger effect = lower value 0.0644 | locus YCL061C, strain MRC1, stronger effect = lower value 0.0624 | locus YCL069W, strain vba3, stronger effect = lower value 0.0582 | locus YCR088W, strain abp1, stronger effect = lower value 0.0571 | locus YDL005C, strain med2, stronger effect = lower value 0.0718 | locus YDL035C, strain GPR1, stronger effect = lower value 0.0506 | locus YDL040C, strain nat1, stronger effect = lower value 0.0559 | locus YDL074C, strain BRE1, stronger effect = lower value 0.0797 | locus YDL101C, strain DUN1, stronger effect = lower value 0.0547 | locus YDL134C, strain PPH21, stronger effect = lower value 0.0487 | locus YDL185W, strain tfp1, stronger effect = lower value 0.056 | locus YDL192W, strain arf1, stronger effect = lower value 0.0586 | locus YDR001C, strain nth1, stronger effect = lower value 0.0548 | locus YDR069C, strain doa4, stronger effect = lower value 0.0614 | locus YDR101C, strain arx1, stronger effect = lower value 0.0572 | locus YDR137W, strain rgp1, stronger effect = lower value 0.0826 | locus YDR150W, strain NUM1, stronger effect = lower value 0.058 | locus YDR159W, strain sac3, stronger effect = lower value 0.0891 | locus YDR162C, strain NBP2, stronger effect = lower value 0.0541 | locus YDR195W, strain ref2 0.117 | locus YDR297W, strain sur2, stronger effect = lower value 0.0559 | locus YDR318W, strain mcm21, stronger effect = lower value 0.0596 | locus YDR334W, strain swr1, stronger effect = lower value 0.06 | locus YDR335W, strain msn5, stronger effect = lower value 0.0577 | locus YDR388W, stronger effect = lower value 0.0549 | locus YDR392W, strain spt3, stronger effect = lower value 0.0928 | locus YDR502C, strain sam2, stronger effect = lower value 0.0576 | locus YEL003W, strain gim4, stronger effect = lower value 0.0526 | locus YEL037C, strain rad23, stronger effect = lower value 0.0545 | locus YEL061C, strain CIN8 (second series), stronger effect = lower value 0.058 | locus YEL061C, strain CIN8, stronger effect = lower value 0.0473 | locus YER015W, strain faa2, stronger effect = lower value 0.0585 | locus YER016W, strain bim1, stronger effect = lower value 0.059 | locus YER110C, stronger effect = lower value 0.0716 | locus YER111C, strain swi4, stronger effect = lower value 0.0734 | locus YER155C, strain BEM2 (second series), stronger effect = lower value 0.0849 | locus YER155C, strain BEM2, stronger effect = lower value 0.0624 | locus YER167W, strain BCK2, stronger effect = lower value 0.0502 | locus YFR010W, strain ubp6, stronger effect = lower value 0.0647 | locus YGL078C, strain dbp3, stronger effect = lower value 0.0538 | locus YGL086W, strain mad1, stronger effect = lower value 0.0535 | locus YGL167C, strain pmr1, stronger effect = lower value 0.0714 | locus YGL173C, strain kem1, stronger effect = lower value 0.0663 | locus YGL227W, strain vid30, stronger effect = lower value 0.059 | locus YGL240W, strain doc1, stronger effect = lower value 0.0734 | locus YGL248W, strain PDE1, stronger effect = lower value 0.0448 | locus YGL253W, strain hxk2, stronger effect = lower value 0.0514 | locus YGR078C, strain PAC10, stronger effect = lower value 0.0492 | locus YGR135W, strain pre9, stronger effect = lower value 0.0647 | locus YGR229C, strain SMI1, stronger effect = lower value 0.0574 | locus YGR252W, strain gcn5, stronger effect = lower value 0.152 | locus YHR013C, strain ard1, stronger effect = lower value 0.106 | locus YHR027C, strain rpn1, stronger effect = lower value 0.0612 | locus YHR030C, strain SLT2, stronger effect = lower value 0.0498 and 0.113 | locus YHR079C, strain IRE1 (second series), stronger effect = lower value 0.0541 | locus YHR079C, strain IRE1, stronger effect = lower value 0.123 | locus YHR094C, strain hxt1, stronger effect = lower value 0.0545 | locus YHR129C, strain ARP1, stronger effect = lower value 0.0546 | locus YHR142W, strain chs7, stronger effect = lower value 0.0696 | locus YHR200W, strain rpn10, stronger effect = lower value 0.057 | locus YIL066C, strain RNR3, stronger effect = lower value 0.0505 | locus YIL073C, strain SPO22, stronger effect = lower value 0.103 | locus YIL125W, strain kgd1, stronger effect = lower value 0.0543 | locus YIR030C, strain dcg1, stronger effect = lower value 0.0568 | locus YJL092W, strain hpr5, stronger effect = lower value 0.0555 | locus YJL095W, strain BCK1 (second series), stronger effect = lower value 0.0563 | locus YJL095W, strain BCK1, stronger effect = lower value 0.0505 and 0.109 | locus YJL115W, strain asf1, stronger effect = lower value 0.0695 | locus YJL129C, strain trk1, stronger effect = lower value 0.0829 | locus YJL134W, strain LCB3, stronger effect = lower value 0.0483 | locus YJL154C, strain vps35, stronger effect = lower value 0.0588 | locus YJL164C, strain tpk1, stronger effect = lower value 0.0629 | locus YJL166W, strain qcr8, stronger effect = lower value 0.0596 | locus YJL168C, strain set2, stronger effect = lower value 0.0562 | locus YJL187C, strain SWE1 (second series), stronger effect = lower value 0.0465 | locus YJL187C, strain SWE1, stronger effect = lower value 0.0547 | locus YJR043C, strain POL32, stronger effect = lower value 0.0607 | locus YJR066W, strain TOR1, stronger effect = lower value -0.000335
